Results from PMC8222333, “AsCas12a ultra nuclease facilitates the rapid generation of therapeutic cell medicines”.

B1: AGGT (dsDNA)
DNA 1: GCTATCTAGTGCTCAGTACGCACTGAGGTAGGAAACTTCTGGCAGGACCAGGTCATGAGATCGGAAGAGCACACGTCTGAACTCCAGTCA
DNA 2: TGACTGGAGTTCAGACGTGTGCTCTTCCGATCTCATGACCTGGTCCTGCCAGAAGTTTCCTACCTCAGTGCGTACTGAGCACTAGATAGC
RNA: AAUUUCUACUCUUGUAGAUAGGAAACUUCUGGCAGGACC
B2: AGTA (dsDNA)
DNA 1: GCTATCTAGTGCTCAGTACGCACTGAGTAAGGAAACTTCTGGCAGGACCAGGTCATGAGATCGGAAGAGCACACGTCTGAACTCCAGTCA
DNA 2: TGACTGGAGTTCAGACGTGTGCTCTTCCGATCTCATGACCTGGTCCTGCCAGAAGTTTCCTTACTCAGTGCGTACTGAGCACTAGATAGC
RNA: AAUUUCUACUCUUGUAGAUAGGAAACUUCUGGCAGGACC
B3: AGTC (dsDNA)
DNA 1: GCTATCTAGTGCTCAGTACGCACTGAGTCAGGAAACTTCTGGCAGGACCAGGTCATGAGATCGGAAGAGCACACGTCTGAACTCCAGTCA
DNA 2: TGACTGGAGTTCAGACGTGTGCTCTTCCGATCTCATGACCTGGTCCTGCCAGAAGTTTCCTGACTCAGTGCGTACTGAGCACTAGATAGC
RNA: AAUUUCUACUCUUGUAGAUAGGAAACUUCUGGCAGGACC
B4: AGTG (dsDNA)
DNA 1: GCTATCTAGTGCTCAGTACGCACTGAGTGAGGAAACTTCTGGCAGGACCAGGTCATGAGATCGGAAGAGCACACGTCTGAACTCCAGTCA
DNA 2: TGACTGGAGTTCAGACGTGTGCTCTTCCGATCTCATGACCTGGTCCTGCCAGAAGTTTCCTCACTCAGTGCGTACTGAGCACTAGATAGC
RNA: AAUUUCUACUCUUGUAGAUAGGAAACUUCUGGCAGGACC
B5: AGTT (dsDNA)
DNA 1: GCTATCTAGTGCTCAGTACGCACTGAGTTAGGAAACTTCTGGCAGGACCAGGTCATGAGATCGGAAGAGCACACGTCTGAACTCCAGTCA
DNA 2: TGACTGGAGTTCAGACGTGTGCTCTTCCGATCTCATGACCTGGTCCTGCCAGAAGTTTCCTAACTCAGTGCGTACTGAGCACTAGATAGC
RNA: AAUUUCUACUCUUGUAGAUAGGAAACUUCUGGCAGGACC
B6: ATAA (dsDNA)
DNA 1: GCTATCTAGTGCTCAGTACGCACTGATAAAGGAAACTTCTGGCAGGACCAGGTCATGAGATCGGAAGAGCACACGTCTGAACTCCAGTCA
DNA 2: TGACTGGAGTTCAGACGTGTGCTCTTCCGATCTCATGACCTGGTCCTGCCAGAAGTTTCCTTTATCAGTGCGTACTGAGCACTAGATAGC
RNA: AAUUUCUACUCUUGUAGAUAGGAAACUUCUGGCAGGACC
B7: ATGA (dsDNA)
DNA 1: GCTATCTAGTGCTCAGTACGCACTGATGAAGGAAACTTCTGGCAGGACCAGGTCATGAGATCGGAAGAGCACACGTCTGAACTCCAGTCA
DNA 2: TGACTGGAGTTCAGACGTGTGCTCTTCCGATCTCATGACCTGGTCCTGCCAGAAGTTTCCTTCATCAGTGCGTACTGAGCACTAGATAGC
RNA: AAUUUCUACUCUUGUAGAUAGGAAACUUCUGGCAGGACC
B8: ATGT (dsDNA)
DNA 1: GCTATCTAGTGCTCAGTACGCACTGATGTAGGAAACTTCTGGCAGGACCAGGTCATGAGATCGGAAGAGCACACGTCTGAACTCCAGTCA
DNA 2: TGACTGGAGTTCAGACGTGTGCTCTTCCGATCTCATGACCTGGTCCTGCCAGAAGTTTCCTACATCAGTGCGTACTGAGCACTAGATAGC
RNA: AAUUUCUACUCUUGUAGAUAGGAAACUUCUGGCAGGACC
B9: CCCC (dsDNA)
DNA 1: GCTATCTAGTGCTCAGTACGCACTGCCCCAGGAAACTTCTGGCAGGACCAGGTCATGAGATCGGAAGAGCACACGTCTGAACTCCAGTCA
DNA 2: TGACTGGAGTTCAGACGTGTGCTCTTCCGATCTCATGACCTGGTCCTGCCAGAAGTTTCCTGGGGCAGTGCGTACTGAGCACTAGATAGC
RNA: AAUUUCUACUCUUGUAGAUAGGAAACUUCUGGCAGGACC
B10: CCGG (dsDNA)
DNA 1: GCTATCTAGTGCTCAGTACGCACTGCCGGAGGAAACTTCTGGCAGGACCAGGTCATGAGATCGGAAGAGCACACGTCTGAACTCCAGTCA
DNA 2: TGACTGGAGTTCAGACGTGTGCTCTTCCGATCTCATGACCTGGTCCTGCCAGAAGTTTCCTCCGGCAGTGCGTACTGAGCACTAGATAGC
RNA: AAUUUCUACUCUUGUAGAUAGGAAACUUCUGGCAGGACC
B11: CCTA (dsDNA)
DNA 1: GCTATCTAGTGCTCAGTACGCACTGCCTAAGGAAACTTCTGGCAGGACCAGGTCATGAGATCGGAAGAGCACACGTCTGAACTCCAGTCA
DNA 2: TGACTGGAGTTCAGACGTGTGCTCTTCCGATCTCATGACCTGGTCCTGCCAGAAGTTTCCTTAGGCAGTGCGTACTGAGCACTAGATAGC
RNA: AAUUUCUACUCUUGUAGAUAGGAAACUUCUGGCAGGACC
B12: CCTC (dsDNA)
DNA 1: GCTATCTAGTGCTCAGTACGCACTGCCTCAGGAAACTTCTGGCAGGACCAGGTCATGAGATCGGAAGAGCACACGTCTGAACTCCAGTCA
DNA 2: TGACTGGAGTTCAGACGTGTGCTCTTCCGATCTCATGACCTGGTCCTGCCAGAAGTTTCCTGAGGCAGTGCGTACTGAGCACTAGATAGC
RNA: AAUUUCUACUCUUGUAGAUAGGAAACUUCUGGCAGGACC
B13: CCTG (dsDNA)
DNA 1: GCTATCTAGTGCTCAGTACGCACTGCCTGAGGAAACTTCTGGCAGGACCAGGTCATGAGATCGGAAGAGCACACGTCTGAACTCCAGTCA
DNA 2: TGACTGGAGTTCAGACGTGTGCTCTTCCGATCTCATGACCTGGTCCTGCCAGAAGTTTCCTCAGGCAGTGCGTACTGAGCACTAGATAGC
RNA: AAUUUCUACUCUUGUAGAUAGGAAACUUCUGGCAGGACC
B14: CCTT (dsDNA)
DNA 1: GCTATCTAGTGCTCAGTACGCACTGCCTTAGGAAACTTCTGGCAGGACCAGGTCATGAGATCGGAAGAGCACACGTCTGAACTCCAGTCA
DNA 2: TGACTGGAGTTCAGACGTGTGCTCTTCCGATCTCATGACCTGGTCCTGCCAGAAGTTTCCTAAGGCAGTGCGTACTGAGCACTAGATAGC
RNA: AAUUUCUACUCUUGUAGAUAGGAAACUUCUGGCAGGACC
B15: CGGG (dsDNA)
DNA 1: GCTATCTAGTGCTCAGTACGCACTGCGGGAGGAAACTTCTGGCAGGACCAGGTCATGAGATCGGAAGAGCACACGTCTGAACTCCAGTCA
DNA 2: TGACTGGAGTTCAGACGTGTGCTCTTCCGATCTCATGACCTGGTCCTGCCAGAAGTTTCCTCCCGCAGTGCGTACTGAGCACTAGATAGC
RNA: AAUUUCUACUCUUGUAGAUAGGAAACUUCUGGCAGGACC

Each binder was assayed against dAsCas12a Ultra (Acidaminococcus sp., UniProt U2UMQ6 1-1307, M537R;F870L;D908A;E993A;D1235A) (assay: Spec-seq (native PAGE EMSA with sequencing of bound and unbound); 25 mM Tris-HCl pH 7.4, 150 mM KCl, 5 mM MgCl2, 10% glycerol, 1 mM DTT, 40 ng/uL salmon sperm DNA; 400 nM Cas12a, 480 nM crRNA, 50 nM library, 37 C 1 h; native PAGE at room temperature; high values mean tight binding). Conditions: protein: recombinant.

Binder | binding signal
B1 | -8.68 lnKA
B2 | -8.43 lnKA
B3 | -8.75 lnKA
B4 | -8.77 lnKA
B5 | -8.9 lnKA
B6 | -8.76 lnKA
B7 | -8.29 lnKA
B8 | -8.98 lnKA
B9 | -8.74 lnKA
B10 | -8.87 lnKA
B11 | -7.06 lnKA
B12 | -6.9 lnKA
B13 | -7.53 lnKA
B14 | -8.97 lnKA
B15 | -8.98 lnKA

What follows are binders tested against dAsCas12a S542R (Acidaminococcus sp., UniProt U2UMQ6 1-1307, S542R;D908A;E993A;D1235A) in the same assay as above. Conditions: protein: recombinant.

Binder | binding signal
B1 | -8.5 lnKA
B2 | -7.93 lnKA
B3 | -8.14 lnKA
B4 | -8.41 lnKA
B5 | -8.18 lnKA
B6 | -8.17 lnKA
B7 | -7.95 lnKA
B8 | -8.67 lnKA
B9 | -4.35 lnKA
B10 | -8.41 lnKA
B11 | -7.77 lnKA
B12 | -7.68 lnKA
B13 | -8.1 lnKA
B14 | -8.32 lnKA

The binders below were run against d-enCas12a (Acidaminococcus sp., UniProt U2UMQ6 1-1307, E174R;S542R;K548R;D908A;E993A;D1235A) in the same assay as above. Conditions: protein: recombinant.

Binder | binding signal
B1 | -5.71 lnKA
B2 | -2.11 lnKA
B3 | -2.3 lnKA
B4 | -3.79 lnKA
B5 | -4.88 lnKA
B6 | -5.28 lnKA
B7 | -5.35 lnKA
B8 | -5.72 lnKA
B9 | -1.8 lnKA
B10 | -6.11 lnKA
B11 | -5.38 lnKA
B12 | -5.18 lnKA
B13 | -5.7 lnKA
B14 | -5.69 lnKA
B15 | -6.24 lnKA

These binders were tested against d-enCas12a-Ultra (Acidaminococcus sp., UniProt U2UMQ6 1-1307, E174R;S542R;K548R;M537R;F870L;D908A;E993A;D1235A) in the same assay as above. Conditions: protein: recombinant.

Binder | binding signal
B1 | -3.43 lnKA
B2 | -0.526 lnKA
B3 | -0.544 lnKA
B4 | -1.18 lnKA
B5 | -1.91 lnKA
B6 | -3.12 lnKA
B7 | -3.17 lnKA
B8 | -3.21 lnKA
B9 | -0.387 lnKA
B10 | -3.44 lnKA
B11 | -2.2 lnKA
B12 | -2.06 lnKA
B13 | -3.13 lnKA
B14 | -3.27 lnKA
B15 | -3.42 lnKA

Each binder was assayed against dAsCas12a E174R (Acidaminococcus sp., UniProt U2UMQ6 1-1307, E174R;D908A;E993A;D1235A) in the same assay as above. Conditions: protein: recombinant.

Binder | binding signal
B2 | -8.14 lnKA
B3 | -8.31 lnKA
B4 | -8.75 lnKA
B5 | -8.38 lnKA
B6 | -8.75 lnKA
B7 | -8.88 lnKA
B9 | -8.52 lnKA
B11 | -5.98 lnKA
B12 | -6.59 lnKA
B13 | -7.6 lnKA
B14 | -8.31 lnKA

These binders were tested against dAsCas12a K548R (Acidaminococcus sp., UniProt U2UMQ6 1-1307, K548R;D908A;E993A;D1235A) in the same assay as above. Conditions: protein: recombinant.

Binder | binding signal
B2 | -8.98 lnKA
B3 | -7.9 lnKA
